Measured values taken from PubChem BioAssay AID540336 (Broad Institute, 2011).
Hit rate of the full screen: of about 330,000 compounds, about 520 (0.16%) were called active.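 How the source made its calls: active means inhibition of at least 50% in every replicate; inconclusive means best replicate reaches 50% inhibition but some replicates fall short; inactive means the rest.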 Only a selection was taken, and actives are over-represented in it overall.

These molecules were tested against Histone acetyltransferase RTT109 (Candida albicans (strain SC5314 / ATCC MYA-2876)) (UniProt Q5AAJ8) (assay: Rtt109-Vps75 histone acetyltransferase blockade – biochemical, ThioGlo CoA-SH fluorescence, plate reader, primary screen (AID 540336)). Conditions: purified Rtt109/Vps75, ThioGlo CoA-SH fluorescence, 4 h; at 34.9 µM; active compounds read high.
Sequence of Histone acetyltransferase RTT109 (Candida albicans (strain SC5314 / ATCC MYA-2876)) (Q5AAJ8 whole entry, looked up): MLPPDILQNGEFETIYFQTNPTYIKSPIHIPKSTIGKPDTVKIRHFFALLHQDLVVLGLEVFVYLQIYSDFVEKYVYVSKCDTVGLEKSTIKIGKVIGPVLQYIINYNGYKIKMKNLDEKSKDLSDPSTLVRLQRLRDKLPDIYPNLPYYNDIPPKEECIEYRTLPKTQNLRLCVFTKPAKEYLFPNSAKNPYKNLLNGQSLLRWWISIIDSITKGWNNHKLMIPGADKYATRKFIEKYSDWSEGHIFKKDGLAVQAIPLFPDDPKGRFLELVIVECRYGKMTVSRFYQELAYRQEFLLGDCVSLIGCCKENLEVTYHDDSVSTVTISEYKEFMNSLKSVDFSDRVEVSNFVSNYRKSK

Row | SMILES | inhibition
1 | COc1ccc(CNCCCn2cnc3c(OCc4ccccc4)ncnc32)cc1 | -0.493% (inactive)
2 | CCCCc1nnc(NC(=O)CSc2nc(C)cc(=O)[nH]2)s1 | -0.892% (inactive)
3 | CC/C(=C\c1ccc(Cl)cc1)c1ccncc1 | -6.6% (inactive)
4 | CC(=O)Nc1c2c(nn1-c1cccc(C)c1)CSC2 | -4.46% (inactive)
5 | COc1ccc(/C=C/C(=O)OCC(=O)N2CCN(S(=O)(=O)c3ccc(C)cc3C)CC2)cc1OC | -12.4% (inactive)
6 | Cc1cccc(C=CC(=O)c2ccc(Cl)cc2)c1 | -3.33% (inactive)
7 | COc1ccc2c(c1)C(=O)CC(c1ccccc1)O2 (configuration not stated) | -1.45% (inactive)
8 | CCN1CCC(O)(/C=C/c2ccc(C)cc2)C(C(=O)/C=C/c2ccc(C)cc2)C1 (configuration not stated) | 3.59% (inactive)
9 | O=C(O)c1ccc(Cn2cnc3c(=S)nc[nH]c32)cc1 | 0.573% (inactive)
10 | C=CCCC(=O)N1C[C@H]2CON(C)[C@H]2C[C@H]1c1cccc(Nc2ccccc2)c1 | 7.97% (inactive)
11 | S=C(Nc1ccccc1)Nc1ccc2ccccc2c1 | 0.68% (inactive)
12 | CCCN(C(=O)COC(=O)CNS(=O)(=O)c1ccc(NC(C)=O)cc1)C1CCS(=O)(=O)C1 (configuration not stated) | 2.12% (inactive)
13 | CC(=O)OC1CCC2(C)C(=CCC3C4CC(=O)N(O)C(=O)C4(C)CCC32)C1 (configuration not stated) | 1.39% (inactive)
14 | CC(C)c1cc(CN2CCOCC2)cc(C(C)C)c1O | -6.21% (inactive)
15 | COc1ccc(C(CNC(=O)c2cc(S(=O)(=O)Nc3cccc(C)c3)ccc2C)N2CCCC2)cc1 (configuration not stated) | 22.1% (inactive)
16 | Cn1c(=O)[nH]c2c(c(C(=O)O)nn2C)c1=O | 7.13% (inactive)
17 | Cc1c(CCO)sc[n+]1CC(=O)OC12CC3CC(CC(C3)C1)C2 | 2.54% (inactive)
18 | CCOC(=O)c1ccccc1NC(=O)CSc1nc2c(sc(=S)n2CC)c(=O)[nH]1 | 12.6% (inactive)
19 | Nc1cc2c(cc1Br)-c1ccc(F)cc1C2=O | -11.8% (inactive)
20 | CCc1c(Nc2ccccc2Cl)nc(N)[nH]c1=O | 4.46% (inactive)
21 | COC(=O)c1ccc(CNC(=O)Cn2cc(C)c(=O)[nH]c2=O)cc1 | -6.85% (inactive)
22 | Cc1cn(C2CC(O)C(CO)O2)c(=O)n(CCCc2ccccc2)c1=O (configuration not stated) | 5.62% (inactive)
23 | O=C(Nc1ccc2c(c1)OCCO2)C1CCCC1 | -1.87% (inactive)
24 | O=c1[nH]c2ccccc2n2c(-c3ccccc3)nnc12 | 127% (active)
25 | COC(=O)/C=C\C(=O)Nc1cccc([N+](=O)[O-])c1 | 68.2% (active)
26 | CCOc1ccc(-n2c(SCC(=O)OC)nc3sc4c(c3c2=O)CCN(C)C4)cc1 | -6.79% (inactive)

Row | SMILES | inhibition
27 | Cc1cc(C)c2c(NC(=O)C3CC3)nn(C)c2n1 | -4.52% (inactive)
28 | Oc1c(CN2CCCC2)cc(COCc2ccccc2)c2cccnc12 | -7.26% (inactive)
29 | C=CCOC(=O)N1CCC2CC1c1cc(-c3ccc(OC)cc3)ccc12 (configuration not stated) | -3.1% (inactive)
30 | Cc1nn(-c2ccc(F)cc2)c(Cl)c1/C=C(/CCC(=O)O)c1nc2ccccc2s1 | 3.42% (inactive)
31 | O=c1[nH]n2c(-c3ccccc3)nc(O)c2c2ccccc12 | -9.47% (inactive)
32 | CC(=NNC(=S)N1CCCCCC1)c1ccccn1 | 16.2% (inactive)
33 | O=C(CCCN1C(=O)/C(=C/c2cccs2)SC1=S)Nc1ccc(O)cc1 | 3.39% (inactive)
34 | O=C(OCCOc1ccccc1F)c1cc(S(=O)(=O)N2CCOCC2)ccc1F | -4.81% (inactive)
35 | Oc1c(Cl)cc(Cl)c(Cl)c1Cc1c(O)c(Cl)cc(Cl)c1Cl | 70.6% (active)
36 | Cc1cccc(CC2(O)C(=O)Nc3ccccc32)n1 (configuration not stated) | -2.36% (inactive)
37 | C=CCn1c(=O)n(C)c2c(=O)n(C)c(=O)n(C)c21 | 1.91% (inactive)
38 | CCC1([N+](=O)[O-])COC(c2ccc(C)cc2)OC1 (configuration not stated) | -3.32% (inactive)
39 | OCC1(CO)CC2(C1)CC(CO)(CO)C2 | -0.212% (inactive)
40 | COc1ccc(CCC(=O)Nc2ccc(Cl)c(S(=O)(=O)N3CCOCC3)c2)cc1OC | 4.5% (inactive)
41 | Nc1ccccc1SC(C[N+](=O)[O-])c1ccccc1 (configuration not stated) | 108% (active)
42 | COc1ccccc1NC(=O)CSc1nc2sc3c(c2c(=O)n1-c1ccccc1)CCN(C)C3 | 59.4% (active)
43 | CC1CCN(CC(O)COc2ccc(C(=O)c3ccccc3)cc2)CC1 (configuration not stated) | 0.839% (inactive)
44 | O=C(COc1ccccc1)Nc1ccc(C(=O)N2CCCC2)cc1 | 28.7% (inactive)
45 | O=[N+]([O-])c1ccc(N=NNc2ccc([N+](=O)[O-])cc2)cc1 | 2.16% (inactive)
46 | COc1ccccc1N(CC(=O)Nc1c(C)n(C)n(-c2ccccc2)c1=O)S(=O)(=O)c1ccccc1 | 33.3% (inactive)
47 | COc1ccc2c(c1)c(=Cc1ccc(N(C)C)cc1)c1cc(-c3ccccc3)[n+](C)n12 | 14.8% (inactive)
48 | Cc1ccc(SC(CC(=O)c2ccc(C(C)(C)C)cc2)C(=O)O)cc1 (configuration not stated) | 142% (active)
49 | CC(=O)OC1CCC2C3CCC4=C(CC(F)C(=O)C4)C3CCC12C (configuration not stated) | -7.91% (inactive)
50 | CC1(C)CC(CCC(=O)Nc2ccccc2Cl)C(=O)O1 (configuration not stated) | -18.6% (inactive)
51 | NC(=O)c1ncn([C@@H]2O[C@H](CN=C3NS(=O)(=O)c4ccccc43)[C@@H](O)[C@H]2O)n1 | -1.34% (inactive)
52 | FC(F)(F)C1CCCN(c2nsc3ccccc23)C1 (configuration not stated) | 129% (active)
